The campaign covered roughly 5,500 compounds. About 2,000 (36%) were called active. About 18% were inconclusive and are not listed. Cut-off read from the data, not from the text of the source: active = normalized growth mostly below about 0.91 (no sharp cut-off); inconclusive = no clear call, values can overlap the other calls; inactive = mostly above about 0.92. This is one part of the list.
Experiment: chemical genetic growth profiling, strain panel (AID 1159580);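 note: tested at 20 µM; growth read once vehicle control cultures reached saturation at 30 °C; 1 = growth at the plate median or of vehicle wells; lower values mean less growth of the strain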
Conditions: growth OD

Measured: normalized growth

CCCc1nc(C(C)(C)O)c(C(=O)OCc2oc(=O)oc2C)n1Cc1ccc(-c2ccccc2-c2nn[nH]n2)cc1
inactive: S. cerevisiae deletion strains, locus YKL009W, strain mrt4, active compounds read low 0.957 | S. cerevisiae deletion strains, locus YKL068W, active compounds read low 0.988 | S. cerevisiae deletion strains, locus YKL085W, strain MDH1 (second series), active compounds read low 0.98 | S. cerevisiae deletion strains, locus YKL085W, strain MDH1, active compounds read low 0.98 | S. cerevisiae deletion strains, locus YKL160W, strain elf1, active compounds read low 0.994 | S. cerevisiae deletion strains, locus YKL190W, strain CNB1, active compounds read low 1.01 | S. cerevisiae deletion strains, locus YKR001C, strain vps1, active compounds read low 0.985 | S. cerevisiae deletion strains, locus YKR026C, strain gcn3, active compounds read low 0.976 | S. cerevisiae deletion strains, locus YKR091W, strain srl3, active compounds read low 0.981 | S. cerevisiae deletion strains, locus YLL001W, strain dnm1, active compounds read low 0.972 | S. cerevisiae deletion strains, locus YLL026W, active compounds read low 0.958 | S. cerevisiae deletion strains, locus YLL041C, strain sdh2, active compounds read low 0.972 | S. cerevisiae deletion strains, locus YLR027C, strain aat2, active compounds read low 0.984 | S. cerevisiae deletion strains, locus YLR039C, strain RIC1, active compounds read low 0.981 | S. cerevisiae deletion strains, locus YLR058C, strain SHM2, active compounds read low 0.988 | S. cerevisiae deletion strains, locus YLR102C, strain apc9, active compounds read low 0.989 | S. cerevisiae deletion strains, locus YLR113W, strain HOG1, active compounds read low 0.987 | S. cerevisiae deletion strains, locus YLR221C, strain rsa3, active compounds read low 1.02 | S. cerevisiae deletion strains, locus YLR258W, strain gsy2, active compounds read low 0.977 | S. cerevisiae deletion strains, locus YLR262C, strain YPT6 (second series), active compounds read low 0.962 | S. cerevisiae deletion strains, locus YLR262C, strain YPT6, active compounds read low 0.987 | S. cerevisiae deletion strains, locus YLR268W, strain sec22, active compounds read low 0.971 | S. cerevisiae deletion strains, locus YLR320W, strain mms22, active compounds read low 1.01 | S. cerevisiae deletion strains, locus YLR330W, strain CHS5, active compounds read low 0.995 | S. cerevisiae deletion strains, locus YLR342W, strain FKS1 (second series), active compounds read low 0.977 | S. cerevisiae deletion strains, locus YLR342W, strain FKS1, active compounds read low 0.978 | S. cerevisiae deletion strains, locus YLR357W, strain rsc2, active compounds read low 0.985 | S. cerevisiae deletion strains, locus YLR370C, strain arc18, active compounds read low 0.947 | S. cerevisiae deletion strains, locus YLR371W, strain rom2, active compounds read low 0.985 | S. cerevisiae deletion strains, locus YLR384C, strain iki3, active compounds read low 0.977 | S. cerevisiae deletion strains, locus YLR418C, strain cdc73, active compounds read low 0.952 | S. cerevisiae deletion strains, locus YML016C, strain PPZ1, active compounds read low 0.993 | S. cerevisiae deletion strains, locus YML032C, strain rad52, active compounds read low 0.993 | S. cerevisiae deletion strains, locus YML120C, strain ndi1, active compounds read low 0.97 | S. cerevisiae deletion strains, locus YML124C, strain tub3, active compounds read low 0.984 | S. cerevisiae deletion strains, locus YMR058W, strain fet3, active compounds read low 0.965 | S. cerevisiae deletion strains, locus YMR078C, strain ctf18, active compounds read low 0.99 | S. cerevisiae deletion strains, locus YMR125W, strain sto1, active compounds read low 0.932 | S. cerevisiae deletion strains, locus YMR129W, active compounds read low 0.97 | S. cerevisiae deletion strains, locus YMR205C, strain PFK2, active compounds read low 0.976 | S. cerevisiae deletion strains, locus YMR223W, strain ubp8, active compounds read low 0.995 | S. cerevisiae deletion strains, locus YMR231W, strain pep5, active compounds read low 0.967 | S. cerevisiae deletion strains, locus YMR263W, strain SAP30, active compounds read low 1.02 | S. cerevisiae deletion strains, locus YMR307W, strain GAS1, active compounds read low 0.894 | S. cerevisiae deletion strains, locus YNL067W, strain RPL9B, active compounds read low 1.03 | S. cerevisiae deletion strains, locus YNL071W, strain lat1, active compounds read low 0.977 | S. cerevisiae deletion strains, locus YNL128W, strain TEP1, active compounds read low 1.02 | S. cerevisiae deletion strains, locus YNL153C, strain GIM3, active compounds read low 0.996 | S. cerevisiae deletion strains, locus YNL183C, strain NPR1, active compounds read low 0.963 | S. cerevisiae deletion strains, locus YNL209W, strain ssb2, active compounds read low 0.971 | S. cerevisiae deletion strains, locus YNL233W, strain BNI4, active compounds read low 0.992 | S. cerevisiae deletion strains, locus YNL248C, strain rpa49, active compounds read low 0.969 | S. cerevisiae deletion strains, locus YNL250W, strain rad50, active compounds read low 0.992 | S. cerevisiae deletion strains, locus YNL271C, strain bni1, active compounds read low 0.992 | S. cerevisiae deletion strains, locus YNL298W, strain CLA4, active compounds read low 0.975 | S. cerevisiae deletion strains, locus YNL307C, strain MCK1, active compounds read low 0.992 | S. cerevisiae deletion strains, locus YNL322C, strain KRE1 (second series), active compounds read low 0.972 | S. cerevisiae deletion strains, locus YNL322C, strain KRE1, active compounds read low 0.997 | S. cerevisiae deletion strains, locus YNR049C, strain mso1, active compounds read low 0.968 | S. cerevisiae deletion strains, locus YNR052C, strain pop2, active compounds read low 0.99 | S. cerevisiae deletion strains, locus YOL006C, strain TOP1, active compounds read low 0.998 | S. cerevisiae deletion strains, locus YOL012C, strain htz1 1.03 | S. cerevisiae deletion strains, locus YOL147C, strain pex11, active compounds read low 0.998 | S. cerevisiae deletion strains, locus YOR001W, strain rrp6, active compounds read low 0.943 | S. cerevisiae deletion strains, locus YOR061W, strain CKA2, active compounds read low 0.989 | S. cerevisiae deletion strains, locus YOR069W, strain VPS5, active compounds read low 0.994 | S. cerevisiae deletion strains, locus YOR070C, strain gyp1, active compounds read low 0.992 | S. cerevisiae deletion strains, locus YOR080W, strain dia2, active compounds read low 0.964 | S. cerevisiae deletion strains, locus YOR083W, strain WHI5, active compounds read low 0.993 | S. cerevisiae deletion strains, locus YOR106W, strain vam3, active compounds read low 0.969 | S. cerevisiae deletion strains, locus YOR136W, strain idh2, active compounds read low 0.986 | S. cerevisiae deletion strains, locus YOR144C, strain elg1, active compounds read low 0.985 | S. cerevisiae deletion strains, locus YOR184W, strain ser1, active compounds read low 0.995 | S. cerevisiae deletion strains, locus YOR231W, strain MKK1, active compounds read low 0.958 | S. cerevisiae deletion strains, locus YOR265W, strain rbl2, active compounds read low 0.979 | S. cerevisiae deletion strains, locus YOR270C, strain vph1, active compounds read low 1.01 | S. cerevisiae deletion strains, locus YOR290C, strain snf2, active compounds read low 0.983 | S. cerevisiae deletion strains, locus YOR316C, strain cot1, active compounds read low 0.989 | S. cerevisiae deletion strains, locus YPL051W, strain arl3, active compounds read low 0.988 | S. cerevisiae deletion strains, locus YPL055C, strain LGE1, active compounds read low 0.993 | S. cerevisiae deletion strains, locus YPL078C, strain atp4, active compounds read low 0.961 | S. cerevisiae deletion strains, locus YPL106C, strain sse1, active compounds read low 0.894 | S. cerevisiae deletion strains, locus YPL240C, strain hsp82, active compounds read low 0.974 | S. cerevisiae deletion strains, locus YPL241C, strain CIN2, active compounds read low 0.999 | S. cerevisiae deletion strains, locus YPL256C, strain CLN2, active compounds read low 0.95 | S. cerevisiae deletion strains, locus YPR119W, strain clb2, active compounds read low 0.992 | S. cerevisiae deletion strains, locus YPR141C, strain kar3, active compounds read low 0.99 | S. cerevisiae deletion strains, locus YPR163C, strain tif3, active compounds read low 0.981 | S. cerevisiae deletion strains, locus YPR167C, strain met16, active compounds read low 0.982 | S. cerevisiae deletion strains, strain wtn01, active compounds read low 0.981 | S. cerevisiae strains, strain wild type, active compounds read low 1.02

Source: PubChem BioAssay AID1159580 (chemical genetic matrix, 2015)
